The campaign covered roughly 360,000 compounds. About 8,200 (2.3%) were called active. The sample as a whole holds a higher share of actives than the screen did. Unmarked numbers belong to inactive results. Cut-off read from the data, not from the text of the source: active = inhibition above about 27%; inactive = the rest.

The target of the assay is Fructose-bisphosphate aldolase (Mycobacterium tuberculosis (strain ATCC 25618 / H37Rv)) (UniProt P9WQA3). Description: M. tuberculosis aldolase activity blockers – biochemical, fluorescence, strain H37Rv, primary screen (AID 588726).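 Note: 0% = vehicle and 100% = reference inhibitor.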 The following applies: purified M. tuberculosis FBA, fluorescence read-out, at 1 µM, stronger effect = higher value.
Sequence of Fructose-bisphosphate aldolase (Mycobacterium tuberculosis (strain ATCC 25618 / H37Rv)) (P9WQA3 whole entry, looked up): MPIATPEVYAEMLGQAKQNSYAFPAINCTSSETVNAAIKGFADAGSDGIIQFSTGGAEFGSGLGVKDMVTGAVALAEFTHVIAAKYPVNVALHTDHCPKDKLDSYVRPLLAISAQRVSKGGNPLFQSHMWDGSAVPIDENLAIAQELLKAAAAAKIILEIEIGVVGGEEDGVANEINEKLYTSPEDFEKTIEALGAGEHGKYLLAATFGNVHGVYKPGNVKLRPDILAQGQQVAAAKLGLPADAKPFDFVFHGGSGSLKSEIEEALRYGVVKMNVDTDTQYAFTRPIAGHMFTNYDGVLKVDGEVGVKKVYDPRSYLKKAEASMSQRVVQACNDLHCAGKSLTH
As for `Cn1cc(-c2ccccc2)cc(C#N)c1=O`, the inhibition was 50.3% (active). Turning to `c1cc(-c2ccc3[nH]ccc3c2)n2ccnc2c1`, the inhibition is 81.5% (active).

Turning to `COc1ccc2c3c(c(=O)oc2c1OCC(=O)C(C)(C)C)CCCC3`, the inhibition is 63.3% (active). As to `CN(C)S(=O)(=O)c1ccc(N/C=C(\[N+](=O)[O-])S(=O)(=O)c2ccccc2)cc1`, the inhibition is 57.2% (active). The same measure for `CC(C)NC(=O)C(=O)NCCN1CCN(S(=O)(=O)c2ccc(Cl)cc2)CC1`: 2.59%; for `C=CCC1(C(=O)N(C)Cc2ccccc2)CCN(C(=O)OC(C)(C)C)CC1`: -0.41%; for `O=C(COC(=O)CCCN1C(=O)c2cccc3cccc(c23)C1=O)NC1CCS(=O)(=O)C1` (stereo not given): 45.1% (active). The same measure for `CCN(C(=O)CSc1cccc[n+]1[O-])c1ccccc1`: 0.35%; for `O=c1ccc(-c2ccc(S(=O)(=O)Nc3ccccc3)o2)n[nH]1`: 2.01%.

On to `COc1ccc(-c2nc(N)sc2C2(O)C(=O)Nc3c(Br)cc(F)cc32)cc1OC` (stereo not given), for which the inhibition was 5.75%. With `O=C(Nc1cccc(F)c1)[C@@H]1CCCN1`, the inhibition was 4.68%. As for `O=C1[C@@H](c2ccccc2)[C@@H](c2ccccc2)N1c1cccnc1`, the inhibition was 4.74%.

On to `CCc1cccc2c(C=C(C#N)C#N)cn(CC(=O)N3CCCCC3)c12`, for which the inhibition was -1.66%. `NS(=O)(=O)c1ccc2nc(NC(=O)C3=COCCO3)sc2c1`: the inhibition is 1.72%. Turning to `Cc1cc(=O)oc2cc(OC(C)C(=O)NCCc3ccc(S(N)(=O)=O)cc3)ccc12` (stereo not given), the inhibition was 20.4%.

Regarding `O=c1c2c(nc3cc(-c4cccc(Cl)c4)[nH]n13)CCCC2`, the inhibition was 3.87%.

As for `CC1CC2=C(CC1/C=N/NC(N)=S)C(C)(C)CCC2` (stereo not given), the inhibition is -2.62%. `CC(C)c1ccc(/C=C/C(=O)NCCCN2CCOCC2)cc1`: the inhibition is 0.72%. With `Fc1ccc(-c2nnc(CSc3nnc(-c4ccc5c(c4)OCO5)o3)o2)cc1`, the inhibition was -2.07%. Regarding `Nc1ncnc2c1ncn2[C@@H]1O[C@H](C(=O)N2CCCN(Cc3ccccc3F)CC2)[C@@H](O)[C@H]1O`, the inhibition was -2.6%. In the case of `Cc1c(C)c2ccc(OCC(=O)N3CCN(c4cccc(Cl)c4)CC3)cc2oc1=O` it was 6.95%; in that of `COc1cccc(CN2CCN(Cc3ccc4cccc(F)c4n3)CC2CCO)c1` (stereo not given), 2.17%; in that of `CCN(CC)CCn1c(N)c(S(=O)(=O)c2ccccc2)c2nc3ccccc3nc21`, 73.8% (active). Turning to `Clc1nc(NC2CCCC2)nc(N2CCOCC2)n1`, the inhibition was 2.59%. The same measure for `Cc1cc(C)c2[nH]c(=O)c(CN(Cc3ccccc3)C(=S)NCCCN(C)C)cc2c1`: 5.66%. For the compound `CCOc1ccc(Nc2nc(Cc3nnc(SCC(=O)c4ccc(C)cc4)o3)cs2)cc1`, the inhibition is -1.31%. Regarding `CC(=O)c1cnn(-c2cc(Oc3ccc(F)cc3)ncn2)c1C`, the inhibition is 2.98%. As to `O=C(CNC(=O)c1ccccc1)NCC(=O)OCc1ccc(Cl)cc1`, the inhibition was 0.34%. Take `COc1ccc(-c2cc(=O)oc3cc(OCC(=O)N[C@@H](Cc4c[nH]c5ccccc45)C(=O)O)ccc23)cc1`: the inhibition was 6.63%. For `COc1ccc(C(=O)NCCSc2ccccc2C)cc1`, the inhibition is 0.09%. The same measure for `CCCCCn1c(SCCC(C)C)nc2c1c(=O)[nH]c(=O)n2C`: -1.96%; for `COc1cc(Br)cc(/C=N/c2ncn[nH]2)c1O`: -0.39%; for `CCC(C)(C)NC(=O)C(c1ccccn1)N(C(=O)c1csnn1)c1ccccc1` (stereo not given): -0.46%. With `CCCc1cc(C(=O)N2CCCC(CO)(CCCc3ccccc3)C2)n(C)n1` (stereo not given), the inhibition was -1.51%.

For the compound `COc1ccc(-c2nc3ccccc3n2CCC(C)C)cc1OC`, the inhibition is 5.55%. In the case of `Cc1cc(C)c2nc3nc(C)cc(C)c3c(N)c2c1` it was 42.9% (active).

As for `CN(C)C(=O)c1coc2nc3ccccc3nc12`, the inhibition was 131% (active). In the case of `CNC(=O)c1nnn(-c2ccccc2)c1C(=O)NC` it was 3.79%; in that of `C[C@@H]1C(c2ccc(F)cc2)=NN(c2ccc(Br)cc2)[C@H]1C(=O)N1CCOC1=O`, 20.3%; in that of `C=CCOc1c2ccc(C(=O)N(CC)c3ccc(OC)cc3)cc2nn1C`, 17.6%. For `Cc1ccc(Cn2cc(C(=O)NN)c(=O)c3ccc(F)cc32)cc1`, the inhibition was -0.43%. As for `CC(=O)c1ccc(NC(=O)CSc2nc3ccccc3c(=O)n2CCCN2CCOCC2)cc1`, the inhibition was -0.35%. In the case of `CCOC(=O)c1nn(-c2ccccc2F)c2nc(Nc3ccccc3)cc(=O)n12`, the inhibition is -2.45%. In the case of `O=C(CC1SC(N2CCCC2)=NC1=O)Nc1ccc(C(=O)NCCc2ccc(F)cc2)cc1` (stereo not given), the inhibition was -0.1%.

For the compound `COc1ccc(NC2CC(=O)N(C)C2=O)cc1` (stereo not given), the inhibition was 1.09%. On to `Cc1cnc(C(=O)OCC(=O)N2CCc3ccccc32)cn1`, for which the inhibition is 69% (active). As for `Cn1nnnc1-c1cc(Cl)cc(Cl)c1`, the inhibition was -1.41%.

With `COc1ccc2oc(C(=O)NCc3ccco3)c(C)c2c1`, the inhibition is 25.3%.

Consider `COc1ccc(CNC(=O)c2c[nH]c3c(OC)cc(OC)cc3c2=O)cc1`, for which the inhibition was 34.8% (active). In the case of `COc1ccc2c(CC(=O)OCC(=O)Nc3ccccc3[N+](=O)[O-])coc2c1` it was 2.62%; in that of `CCOC(=O)CCCCCC(=O)Nc1ccc2c(c1)CC(=O)N([C@@H](C)CO)C[C@H](C)[C@@H](CN(C)Cc1ccccc1)O2`, 1.41%. As for `COCc1cc(=O)n2[nH]c(C)c(-c3ccccc3)c2n1`, the inhibition is 102% (active). Regarding `O=C(NCCCN1CCOCC1)c1ccccc1NS(=O)(=O)c1ccc(F)cc1`, the inhibition is 2.85%. In the case of `COc1ccc(C(=O)OCC(=O)Nc2ccc3[nH]c(=O)[nH]c3c2)c(OC)c1OC` it was 5.97%; in that of `N#CCc1c[nH]c2ccc([N+](=O)[O-])cc12`, -4.4%; in that of `COCCCn1c(C(=O)NC2CCCCC2)cc2c(=O)n3cccc(C)c3nc21`, 37.6% (active).

In the case of `CCOC(=O)CNC(=O)CSc1ncccc1-c1nc2ccccc2[nH]1`, the inhibition was 8.03%. Turning to `Cc1cc(=O)oc2c(C(=O)c3ccccc3)c(OCC(N)=O)ccc12`, the inhibition is 0.48%.

Regarding `COC(=O)c1cnn2c(C(F)(F)F)cc(-c3ccco3)nc12`, the inhibition is 14%. Consider `CCc1cc(=O)oc2c(C)c(OCC(=O)N3CC[C@@]4(O)CCCC[C@H]4C3)ccc12`, for which the inhibition is 36.8% (active).

For orientation: inhibition means the drop in the measured response relative to a control, in per cent.

(Values after PubChem BioAssay AID588726 (The Scripps Research Institute Molecular Screening Center, 2011).)
